The record followed here is publication PMC7862700, “An all-to-all approach to the identification of sequence-specific readers for epigenetic DNA modifications on cytosine”.

What all share (test): DAPPL (digital affinity profiling via proximity ligation, sequencing); 10 mM Tris-HCl pH 7.5, 50 mM NaCl, 1 mM DTT, 4% glycerol, room temperature, 30 min; GST-TFs on glutathione beads, 16-mer random dsDNA library, 0.1% formaldehyde crosslink after washing; high values mean tight binding
In one test the target is T1, FEV (Homo sapiens, UniProt Q99581 1-238).
T1 sequence: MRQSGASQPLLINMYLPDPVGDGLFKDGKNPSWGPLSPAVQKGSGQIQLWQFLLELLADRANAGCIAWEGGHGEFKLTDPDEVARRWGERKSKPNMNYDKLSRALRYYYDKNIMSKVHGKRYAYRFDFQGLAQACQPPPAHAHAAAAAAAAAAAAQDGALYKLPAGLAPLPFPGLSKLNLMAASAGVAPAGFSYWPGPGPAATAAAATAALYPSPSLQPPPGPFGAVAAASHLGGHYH
To be noted: protein: recombinant; tags: N-terminal GST; dsDNA, one strand shown. Summed up: (§1)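 Yeast served to express human transcription factors as GST fusions, which were then captured on glutathione beads and labelled with DNA barcodes. Pooled with a tag-only sample, they were incubated with 200 nmole of a 16-mer random double-stranded DNA library for 30 min at room temperature in Tris/NaCl/DTT/glycerol buffer, washed, crosslinked with 0.1% formaldehyde, ligated by proximity, amplified by PCR and sequenced. Dividing each hexamer's read frequency for a factor by its frequency for the tag-only sample gives the binding signal.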

The next test concerns the target ETV5 (Homo sapiens, UniProt P41161 1-510). The following applies: protein: recombinant; tags: N-terminal GST; dsDNA, one strand shown. An outline of the steps: as §1
The target of a further test is HSF1 (Homo sapiens, UniProt Q00613 1-529). The following applies: protein: recombinant; tags: N-terminal GST; chain copies: 3; dsDNA, one strand shown. An outline of the steps:
as §1

The next test has as its target T2, SPIC (Homo sapiens, UniProt Q8N5J4 1-248).
T2 sequence: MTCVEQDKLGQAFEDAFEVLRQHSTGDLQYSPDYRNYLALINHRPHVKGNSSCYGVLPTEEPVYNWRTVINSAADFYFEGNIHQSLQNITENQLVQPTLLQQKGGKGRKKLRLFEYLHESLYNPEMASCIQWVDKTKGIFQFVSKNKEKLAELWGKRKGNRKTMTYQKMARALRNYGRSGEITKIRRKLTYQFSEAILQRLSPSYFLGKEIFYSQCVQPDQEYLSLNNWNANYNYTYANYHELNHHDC
The following applies: protein: recombinant; tags: N-terminal GST; dsDNA, one strand shown. An outline of the steps:
as §1

The target of another test is ELF4 (Homo sapiens, UniProt Q99607 1-663). To be noted: protein: recombinant; tags: N-terminal GST; dsDNA, one strand shown. Summed up:
as §1

The target of another test is T3, ELK4 (Homo sapiens, UniProt P28324-2 1-405).
T3 sequence: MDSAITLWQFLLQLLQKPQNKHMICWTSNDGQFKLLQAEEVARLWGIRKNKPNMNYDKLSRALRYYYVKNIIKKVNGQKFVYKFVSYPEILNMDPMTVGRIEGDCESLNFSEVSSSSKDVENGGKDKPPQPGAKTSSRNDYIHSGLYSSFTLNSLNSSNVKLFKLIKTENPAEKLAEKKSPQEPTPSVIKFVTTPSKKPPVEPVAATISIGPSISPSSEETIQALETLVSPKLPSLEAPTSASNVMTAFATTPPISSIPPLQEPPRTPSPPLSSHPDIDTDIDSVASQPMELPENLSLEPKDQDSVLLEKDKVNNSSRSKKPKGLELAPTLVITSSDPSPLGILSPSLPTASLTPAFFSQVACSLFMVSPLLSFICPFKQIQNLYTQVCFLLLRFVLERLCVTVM
To be noted: protein: recombinant; tags: N-terminal GST; dsDNA, one strand shown. An outline of the steps: as §1

The target of the next test is T4, ETV2 (Homo sapiens, UniProt O00321 1-342).
T4 sequence: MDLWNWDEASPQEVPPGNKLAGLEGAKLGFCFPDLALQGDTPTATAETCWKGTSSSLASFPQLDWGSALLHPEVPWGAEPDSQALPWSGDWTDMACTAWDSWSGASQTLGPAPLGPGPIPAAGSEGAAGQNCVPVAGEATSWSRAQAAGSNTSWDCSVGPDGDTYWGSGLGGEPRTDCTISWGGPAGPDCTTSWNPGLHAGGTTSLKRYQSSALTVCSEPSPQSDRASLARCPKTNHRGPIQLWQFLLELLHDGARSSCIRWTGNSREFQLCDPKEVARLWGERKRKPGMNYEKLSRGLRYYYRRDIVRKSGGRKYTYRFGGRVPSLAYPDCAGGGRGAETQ
The following applies: protein: recombinant; tags: N-terminal GST; dsDNA, one strand shown. Summed up: as §1

A further test deals with T5, ELF3 (Homo sapiens, UniProt P78545 1-371).
T5 sequence: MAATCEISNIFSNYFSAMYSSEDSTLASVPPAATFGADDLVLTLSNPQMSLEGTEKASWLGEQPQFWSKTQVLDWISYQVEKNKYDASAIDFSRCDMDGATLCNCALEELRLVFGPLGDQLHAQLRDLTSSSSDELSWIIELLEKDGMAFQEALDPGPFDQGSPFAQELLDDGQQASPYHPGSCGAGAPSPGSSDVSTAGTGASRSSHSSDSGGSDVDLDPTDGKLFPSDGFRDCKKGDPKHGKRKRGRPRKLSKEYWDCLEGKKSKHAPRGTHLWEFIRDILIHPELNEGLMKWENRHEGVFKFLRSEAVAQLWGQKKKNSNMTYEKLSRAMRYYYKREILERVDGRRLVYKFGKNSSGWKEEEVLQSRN
The following applies: protein: recombinant; tags: N-terminal GST; dsDNA, one strand shown. Summed up: as §1

The next test has as its target CRX (Homo sapiens, UniProt O43186 1-299). The following applies: protein: recombinant; tags: N-terminal GST; dsDNA, one strand shown. An outline of the steps:
as §1

In the next test the target is ETV1 (Homo sapiens, UniProt P50549 1-477). The following applies: protein: recombinant; tags: N-terminal GST; dsDNA, one strand shown. Summed up: as §1
Sequence of ETV1 (P50549 whole entry): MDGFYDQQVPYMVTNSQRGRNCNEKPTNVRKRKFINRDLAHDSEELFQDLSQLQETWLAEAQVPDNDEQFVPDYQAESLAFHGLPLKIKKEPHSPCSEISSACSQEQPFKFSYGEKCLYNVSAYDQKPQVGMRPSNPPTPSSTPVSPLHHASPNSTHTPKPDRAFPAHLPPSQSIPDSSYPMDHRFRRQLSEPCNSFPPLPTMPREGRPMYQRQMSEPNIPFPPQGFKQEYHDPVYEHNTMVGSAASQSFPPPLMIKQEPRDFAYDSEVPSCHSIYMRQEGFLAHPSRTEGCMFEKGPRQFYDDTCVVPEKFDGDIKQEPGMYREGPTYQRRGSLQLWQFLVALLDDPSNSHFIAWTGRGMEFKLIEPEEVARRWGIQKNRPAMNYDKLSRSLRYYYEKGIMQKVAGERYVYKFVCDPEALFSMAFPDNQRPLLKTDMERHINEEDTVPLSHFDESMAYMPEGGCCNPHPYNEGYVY

Sequence of CRX (O43186 whole entry): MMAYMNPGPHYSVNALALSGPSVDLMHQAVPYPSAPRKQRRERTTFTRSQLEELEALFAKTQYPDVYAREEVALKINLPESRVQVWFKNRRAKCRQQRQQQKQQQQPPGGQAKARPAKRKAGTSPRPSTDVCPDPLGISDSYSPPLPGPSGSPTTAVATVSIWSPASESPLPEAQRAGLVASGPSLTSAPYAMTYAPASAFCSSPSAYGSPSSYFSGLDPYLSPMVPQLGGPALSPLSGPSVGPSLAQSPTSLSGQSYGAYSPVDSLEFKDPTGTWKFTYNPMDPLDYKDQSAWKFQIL
Sequence of ETV5 (P41161 whole entry): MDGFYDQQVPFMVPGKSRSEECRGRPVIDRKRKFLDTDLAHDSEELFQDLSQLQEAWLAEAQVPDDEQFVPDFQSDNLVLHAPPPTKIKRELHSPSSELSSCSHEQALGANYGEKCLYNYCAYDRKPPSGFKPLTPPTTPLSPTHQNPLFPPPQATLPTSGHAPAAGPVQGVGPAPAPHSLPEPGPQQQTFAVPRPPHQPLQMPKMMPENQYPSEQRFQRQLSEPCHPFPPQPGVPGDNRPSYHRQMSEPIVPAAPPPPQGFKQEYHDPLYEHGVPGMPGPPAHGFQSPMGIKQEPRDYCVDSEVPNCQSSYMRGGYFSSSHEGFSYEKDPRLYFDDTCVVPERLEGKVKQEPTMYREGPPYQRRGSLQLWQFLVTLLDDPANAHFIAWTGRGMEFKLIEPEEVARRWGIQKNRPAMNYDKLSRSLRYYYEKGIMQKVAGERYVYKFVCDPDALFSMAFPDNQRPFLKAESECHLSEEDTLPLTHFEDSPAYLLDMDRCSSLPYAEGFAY
Sequence of ELF4 (Q99607 whole entry): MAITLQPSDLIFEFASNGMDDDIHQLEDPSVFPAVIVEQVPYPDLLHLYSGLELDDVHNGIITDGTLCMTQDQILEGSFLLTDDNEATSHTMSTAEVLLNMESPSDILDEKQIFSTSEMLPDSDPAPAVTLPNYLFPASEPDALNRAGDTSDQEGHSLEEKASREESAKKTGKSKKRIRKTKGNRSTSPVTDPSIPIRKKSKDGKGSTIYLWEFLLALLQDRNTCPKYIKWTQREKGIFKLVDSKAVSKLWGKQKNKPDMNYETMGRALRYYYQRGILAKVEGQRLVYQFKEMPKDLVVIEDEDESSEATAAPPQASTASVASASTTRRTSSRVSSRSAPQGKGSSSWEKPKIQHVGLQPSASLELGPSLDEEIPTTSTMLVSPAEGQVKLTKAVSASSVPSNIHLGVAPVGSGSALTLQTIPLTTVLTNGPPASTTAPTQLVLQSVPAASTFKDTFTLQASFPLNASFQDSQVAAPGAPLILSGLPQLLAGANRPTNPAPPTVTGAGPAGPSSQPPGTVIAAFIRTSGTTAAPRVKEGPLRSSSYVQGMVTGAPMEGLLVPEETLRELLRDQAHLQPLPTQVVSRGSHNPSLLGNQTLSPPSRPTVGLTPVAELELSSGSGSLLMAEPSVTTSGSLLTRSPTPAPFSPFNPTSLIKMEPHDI
Sequence of HSF1 (Q00613 whole entry): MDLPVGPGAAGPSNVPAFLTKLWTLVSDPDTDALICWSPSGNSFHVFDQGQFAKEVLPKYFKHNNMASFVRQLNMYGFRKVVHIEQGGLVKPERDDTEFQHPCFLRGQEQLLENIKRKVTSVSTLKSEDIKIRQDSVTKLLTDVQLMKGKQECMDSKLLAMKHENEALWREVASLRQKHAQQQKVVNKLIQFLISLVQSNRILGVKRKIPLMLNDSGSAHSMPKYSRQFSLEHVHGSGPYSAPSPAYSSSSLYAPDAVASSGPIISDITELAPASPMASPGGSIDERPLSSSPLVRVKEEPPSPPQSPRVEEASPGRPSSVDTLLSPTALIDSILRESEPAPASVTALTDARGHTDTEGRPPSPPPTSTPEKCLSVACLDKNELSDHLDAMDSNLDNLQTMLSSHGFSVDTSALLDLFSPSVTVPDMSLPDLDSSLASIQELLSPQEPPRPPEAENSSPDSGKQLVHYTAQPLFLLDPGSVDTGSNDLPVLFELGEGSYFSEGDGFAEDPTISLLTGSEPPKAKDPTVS

As to ATTTTA, the binding signal with FEV is 1.25 fold enrichment (6-mer frequency, TF over GST control); with ETV5, 1.23 fold enrichment (6-mer frequency, TF over GST control); in the test with HSF1, 1.45 fold enrichment (6-mer frequency, TF over GST control); with SPIC, 1.36 fold enrichment (6-mer frequency, TF over GST control); with ELF4 it was 1.32 fold enrichment (6-mer frequency, TF over GST control); with ELK4, 1.37 fold enrichment (6-mer frequency, TF over GST control). Moreover, the binding signal in the test with ETV2 is 1.29 fold enrichment (6-mer frequency, TF over GST control); in the test with ELF3 it was 1.23 fold enrichment (6-mer frequency, TF over GST control); in the test with CRX, 1.83 fold enrichment (6-mer frequency, TF over GST control); in the test with ETV1, 1.25 fold enrichment (6-mer frequency, TF over GST control).
Turning to CCTTGA, the binding signal is 1.19 fold enrichment (6-mer frequency, TF over GST control) with FEV; 1.25 fold enrichment (6-mer frequency, TF over GST control) with ETV5; 1.07 fold enrichment (6-mer frequency, TF over GST control) in the test with HSF1; 1.27 fold enrichment (6-mer frequency, TF over GST control) in the test with SPIC; 1.22 fold enrichment (6-mer frequency, TF over GST control) with ELF4; 1.22 fold enrichment (6-mer frequency, TF over GST control) in the test with ELK4. Besides, the binding signal with ETV2 was 1.11 fold enrichment (6-mer frequency, TF over GST control); with ELF3 it was 1.26 fold enrichment (6-mer frequency, TF over GST control); with CRX, 1.16 fold enrichment (6-mer frequency, TF over GST control); with ETV1, 1.17 fold enrichment (6-mer frequency, TF over GST control).
For GCTATA, the binding signal with FEV was 1.14 fold enrichment (6-mer frequency, TF over GST control); with ETV5, 1.18 fold enrichment (6-mer frequency, TF over GST control); in the test with HSF1 it was 1.08 fold enrichment (6-mer frequency, TF over GST control); with SPIC it was 1.08 fold enrichment (6-mer frequency, TF over GST control); with ELF4, 1.14 fold enrichment (6-mer frequency, TF over GST control); in the test with ELK4, 1.18 fold enrichment (6-mer frequency, TF over GST control). The binding signal was 1.2 fold enrichment (6-mer frequency, TF over GST control) in the test with ETV2; 1.22 fold enrichment (6-mer frequency, TF over GST control) with ELF3; 1.23 fold enrichment (6-mer frequency, TF over GST control) with CRX; 1.14 fold enrichment (6-mer frequency, TF over GST control) with ETV1.
Consider TTAACG, for which the binding signal is 1.13 fold enrichment (6-mer frequency, TF over GST control) with FEV; 1.22 fold enrichment (6-mer frequency, TF over GST control) in the test with ETV5; 1.73 fold enrichment (6-mer frequency, TF over GST control) with HSF1; 1.11 fold enrichment (6-mer frequency, TF over GST control) with SPIC; 1.15 fold enrichment (6-mer frequency, TF over GST control) in the test with ELF4; 1.17 fold enrichment (6-mer frequency, TF over GST control) with ELK4. Further, the binding signal in the test with ETV2 is 1.17 fold enrichment (6-mer frequency, TF over GST control); with ELF3, 1.27 fold enrichment (6-mer frequency, TF over GST control); with CRX it was 2.66 fold enrichment (6-mer frequency, TF over GST control); with ETV1 it was 1.19 fold enrichment (6-mer frequency, TF over GST control).
In the case of TATGAT, the binding signal with FEV was 1.16 fold enrichment (6-mer frequency, TF over GST control); with ETV5, 1.24 fold enrichment (6-mer frequency, TF over GST control); with HSF1, 1.31 fold enrichment (6-mer frequency, TF over GST control); in the test with SPIC, 1.29 fold enrichment (6-mer frequency, TF over GST control); in the test with ELF4, 1.12 fold enrichment (6-mer frequency, TF over GST control); with ELK4, 1.25 fold enrichment (6-mer frequency, TF over GST control). Also, the binding signal is 1.27 fold enrichment (6-mer frequency, TF over GST control) with ETV2; 1.09 fold enrichment (6-mer frequency, TF over GST control) with ELF3; 1.5 fold enrichment (6-mer frequency, TF over GST control) with CRX; 1.17 fold enrichment (6-mer frequency, TF over GST control) with ETV1.
Consider CCTATA, for which the binding signal in the test with FEV is 1.33 fold enrichment (6-mer frequency, TF over GST control); with ETV5 it was 1.31 fold enrichment (6-mer frequency, TF over GST control); in the test with HSF1, 1.16 fold enrichment (6-mer frequency, TF over GST control); with SPIC it was 1.35 fold enrichment (6-mer frequency, TF over GST control); with ELF4, 1.29 fold enrichment (6-mer frequency, TF over GST control); with ELK4 it was 1.4 fold enrichment (6-mer frequency, TF over GST control). In addition, the binding signal was 1.43 fold enrichment (6-mer frequency, TF over GST control) with ETV2; 1.15 fold enrichment (6-mer frequency, TF over GST control) in the test with ELF3; 1.34 fold enrichment (6-mer frequency, TF over GST control) with CRX; 1.29 fold enrichment (6-mer frequency, TF over GST control) with ETV1.
In the case of ACGCTT, the binding signal with FEV is 1.4 fold enrichment (6-mer frequency, TF over GST control); with ETV5, 1.41 fold enrichment (6-mer frequency, TF over GST control); in the test with HSF1, 1.22 fold enrichment (6-mer frequency, TF over GST control); with SPIC it was 1.32 fold enrichment (6-mer frequency, TF over GST control); in the test with ELF4, 1.43 fold enrichment (6-mer frequency, TF over GST control); with ELK4, 1.23 fold enrichment (6-mer frequency, TF over GST control). The binding signal with ETV2 was 1.28 fold enrichment (6-mer frequency, TF over GST control); with ELF3, 1.55 fold enrichment (6-mer frequency, TF over GST control); with CRX, 1.36 fold enrichment (6-mer frequency, TF over GST control); in the test with ETV1, 1.39 fold enrichment (6-mer frequency, TF over GST control).
Turning to CGTACT, the binding signal with FEV was 1.17 fold enrichment (6-mer frequency, TF over GST control); in the test with ETV5, 1.22 fold enrichment (6-mer frequency, TF over GST control); with HSF1, 1.05 fold enrichment (6-mer frequency, TF over GST control); with SPIC it was 1.12 fold enrichment (6-mer frequency, TF over GST control); with ELF4, 1.25 fold enrichment (6-mer frequency, TF over GST control); with ELK4, 1.22 fold enrichment (6-mer frequency, TF over GST control). In addition, the binding signal was 1.35 fold enrichment (6-mer frequency, TF over GST control) with ETV2; 1.15 fold enrichment (6-mer frequency, TF over GST control) with ELF3; 1.07 fold enrichment (6-mer frequency, TF over GST control) with CRX; 1.34 fold enrichment (6-mer frequency, TF over GST control) in the test with ETV1.
